This passage reports inhibition results from ChEMBL document CHEMBL1961873, “Compounds: GSK PKIS; Assays: Nanosyn kinase panel” (2012).

For orientation: inhibition means the change of the read-out against control, counted positive when it falls.

The target of test [1] is RAC-alpha serine/threonine-protein kinase (Homo sapiens) (UniProt P31749). The conditions noted are these: at 0.1 µM.
For test [2] the target is unchanged. The conditions noted are these: at 1 µM.
In test [3] the target is RAC-beta serine/threonine-protein kinase (Homo sapiens) (UniProt P31751). The conditions noted are these: at 0.1 µM.
Sequence of RAC-beta serine/threonine-protein kinase (Homo sapiens) (P31751 whole entry): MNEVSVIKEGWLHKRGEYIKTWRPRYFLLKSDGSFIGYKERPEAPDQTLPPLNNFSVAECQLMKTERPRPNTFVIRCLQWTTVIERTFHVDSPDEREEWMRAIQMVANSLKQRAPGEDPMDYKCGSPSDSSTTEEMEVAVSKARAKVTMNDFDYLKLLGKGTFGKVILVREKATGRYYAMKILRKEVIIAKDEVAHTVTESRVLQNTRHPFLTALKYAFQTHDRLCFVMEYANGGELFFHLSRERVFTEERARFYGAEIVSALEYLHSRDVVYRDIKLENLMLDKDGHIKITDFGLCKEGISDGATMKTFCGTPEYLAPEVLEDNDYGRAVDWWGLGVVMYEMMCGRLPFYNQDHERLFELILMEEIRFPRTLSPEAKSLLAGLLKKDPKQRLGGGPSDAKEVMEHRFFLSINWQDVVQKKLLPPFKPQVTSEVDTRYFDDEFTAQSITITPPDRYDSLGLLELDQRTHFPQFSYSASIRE
Test [4] shares this target. The conditions noted are these: at 1 µM.
Test [5] has as its target RAC-gamma serine/threonine-protein kinase (Homo sapiens) (UniProt Q9Y243). The conditions noted are these: at 0.1 µM.
The target is the same in test [6]. Particulars: at 1 µM.
Test [7] addresses G protein-coupled receptor kinase 6 (Homo sapiens) (UniProt P43250). The conditions noted are these: at 0.1 µM.
Test [8] has the same target. The conditions noted are these: at 1 µM.
Test [9] addresses T1, Rhodopsin kinase GRK7 (Homo sapiens) (UniProt Q8WTQ7).
T1 sequence (whole entry): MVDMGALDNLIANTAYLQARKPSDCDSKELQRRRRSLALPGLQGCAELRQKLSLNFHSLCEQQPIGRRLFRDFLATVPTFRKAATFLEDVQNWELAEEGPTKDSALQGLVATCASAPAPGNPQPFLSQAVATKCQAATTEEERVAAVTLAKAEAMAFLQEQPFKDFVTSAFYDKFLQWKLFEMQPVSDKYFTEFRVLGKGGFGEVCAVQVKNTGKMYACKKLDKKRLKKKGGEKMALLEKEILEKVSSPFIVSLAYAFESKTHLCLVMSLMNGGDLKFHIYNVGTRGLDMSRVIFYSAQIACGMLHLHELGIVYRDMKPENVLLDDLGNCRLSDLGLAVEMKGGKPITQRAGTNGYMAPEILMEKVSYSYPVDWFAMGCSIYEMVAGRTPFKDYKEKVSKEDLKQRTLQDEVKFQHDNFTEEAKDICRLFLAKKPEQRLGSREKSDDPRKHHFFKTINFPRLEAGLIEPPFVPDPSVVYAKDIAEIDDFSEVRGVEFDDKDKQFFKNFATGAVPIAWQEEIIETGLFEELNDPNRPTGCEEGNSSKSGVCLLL
Particulars: at 0.1 µM.

Test [10] has as its target T1, Rhodopsin kinase GRK7 (Homo sapiens). The conditions noted are these: at 1 µM.
For test [11], the target named is Serine/threonine-protein kinase MRCK alpha (Homo sapiens) (UniProt Q5VT25). The conditions noted are these: at 0.1 µM.
The target is the same in test [12]. The conditions noted are these: at 1 µM.
In test [13] the target is Serine/threonine-protein kinase MRCK beta (Homo sapiens) (UniProt Q9Y5S2). The conditions noted are these: at 0.1 µM.
Sequence of Serine/threonine-protein kinase MRCK beta (Homo sapiens) (Q9Y5S2 whole entry): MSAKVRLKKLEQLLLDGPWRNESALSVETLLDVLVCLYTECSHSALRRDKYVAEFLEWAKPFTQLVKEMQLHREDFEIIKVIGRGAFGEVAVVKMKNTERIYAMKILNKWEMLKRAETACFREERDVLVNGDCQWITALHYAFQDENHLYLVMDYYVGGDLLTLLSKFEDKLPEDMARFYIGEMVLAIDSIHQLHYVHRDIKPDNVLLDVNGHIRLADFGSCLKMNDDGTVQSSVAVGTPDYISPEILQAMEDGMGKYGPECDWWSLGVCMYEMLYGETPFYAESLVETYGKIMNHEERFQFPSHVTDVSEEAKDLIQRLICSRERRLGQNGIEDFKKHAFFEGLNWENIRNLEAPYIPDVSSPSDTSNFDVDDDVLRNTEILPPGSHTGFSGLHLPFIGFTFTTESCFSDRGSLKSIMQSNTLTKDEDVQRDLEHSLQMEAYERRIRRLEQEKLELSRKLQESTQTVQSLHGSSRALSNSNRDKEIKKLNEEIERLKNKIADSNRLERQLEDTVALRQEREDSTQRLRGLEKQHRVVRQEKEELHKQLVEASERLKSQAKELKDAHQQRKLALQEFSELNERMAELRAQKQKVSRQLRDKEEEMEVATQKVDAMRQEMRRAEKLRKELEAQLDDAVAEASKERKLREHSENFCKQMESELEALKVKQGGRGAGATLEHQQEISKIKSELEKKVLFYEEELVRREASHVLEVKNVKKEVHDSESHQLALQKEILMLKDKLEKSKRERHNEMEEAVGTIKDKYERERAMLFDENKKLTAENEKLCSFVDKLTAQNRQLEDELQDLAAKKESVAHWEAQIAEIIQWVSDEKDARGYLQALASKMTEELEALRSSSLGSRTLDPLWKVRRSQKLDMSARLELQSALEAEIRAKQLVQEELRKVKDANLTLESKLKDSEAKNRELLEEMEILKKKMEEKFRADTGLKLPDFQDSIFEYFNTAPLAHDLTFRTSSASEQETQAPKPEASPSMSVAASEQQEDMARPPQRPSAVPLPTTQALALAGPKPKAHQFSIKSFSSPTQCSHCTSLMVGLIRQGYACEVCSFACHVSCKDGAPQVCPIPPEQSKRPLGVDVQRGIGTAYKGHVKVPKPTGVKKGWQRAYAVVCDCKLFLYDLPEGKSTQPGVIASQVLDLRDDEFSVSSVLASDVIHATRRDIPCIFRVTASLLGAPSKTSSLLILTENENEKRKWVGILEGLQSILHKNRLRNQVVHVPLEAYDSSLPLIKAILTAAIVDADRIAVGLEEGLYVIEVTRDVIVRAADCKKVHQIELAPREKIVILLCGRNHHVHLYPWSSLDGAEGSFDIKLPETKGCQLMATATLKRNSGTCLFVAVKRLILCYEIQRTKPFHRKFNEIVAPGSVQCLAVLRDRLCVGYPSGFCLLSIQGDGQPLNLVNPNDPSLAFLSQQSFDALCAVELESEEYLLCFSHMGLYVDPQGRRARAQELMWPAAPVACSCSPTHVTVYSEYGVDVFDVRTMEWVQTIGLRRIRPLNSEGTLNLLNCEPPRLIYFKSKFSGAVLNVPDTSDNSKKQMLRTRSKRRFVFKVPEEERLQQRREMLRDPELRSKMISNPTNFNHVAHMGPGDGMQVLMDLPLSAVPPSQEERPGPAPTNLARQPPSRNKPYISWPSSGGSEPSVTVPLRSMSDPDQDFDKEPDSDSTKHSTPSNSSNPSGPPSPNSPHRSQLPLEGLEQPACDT
For test [14] the target is unchanged. Particulars: at 1 µM.
Test [15] addresses Ribosomal protein S6 kinase alpha-5 (Homo sapiens) (UniProt O75582). The conditions noted are these: at 0.1 µM.
Test [16] has the same target. The conditions noted are these: at 1 µM.
The target of test [17] is Ribosomal protein S6 kinase alpha-4 (Homo sapiens) (UniProt O75676). The conditions noted are these: at 0.1 µM.
Sequence of Ribosomal protein S6 kinase alpha-4 (Homo sapiens) (O75676 whole entry, looked up): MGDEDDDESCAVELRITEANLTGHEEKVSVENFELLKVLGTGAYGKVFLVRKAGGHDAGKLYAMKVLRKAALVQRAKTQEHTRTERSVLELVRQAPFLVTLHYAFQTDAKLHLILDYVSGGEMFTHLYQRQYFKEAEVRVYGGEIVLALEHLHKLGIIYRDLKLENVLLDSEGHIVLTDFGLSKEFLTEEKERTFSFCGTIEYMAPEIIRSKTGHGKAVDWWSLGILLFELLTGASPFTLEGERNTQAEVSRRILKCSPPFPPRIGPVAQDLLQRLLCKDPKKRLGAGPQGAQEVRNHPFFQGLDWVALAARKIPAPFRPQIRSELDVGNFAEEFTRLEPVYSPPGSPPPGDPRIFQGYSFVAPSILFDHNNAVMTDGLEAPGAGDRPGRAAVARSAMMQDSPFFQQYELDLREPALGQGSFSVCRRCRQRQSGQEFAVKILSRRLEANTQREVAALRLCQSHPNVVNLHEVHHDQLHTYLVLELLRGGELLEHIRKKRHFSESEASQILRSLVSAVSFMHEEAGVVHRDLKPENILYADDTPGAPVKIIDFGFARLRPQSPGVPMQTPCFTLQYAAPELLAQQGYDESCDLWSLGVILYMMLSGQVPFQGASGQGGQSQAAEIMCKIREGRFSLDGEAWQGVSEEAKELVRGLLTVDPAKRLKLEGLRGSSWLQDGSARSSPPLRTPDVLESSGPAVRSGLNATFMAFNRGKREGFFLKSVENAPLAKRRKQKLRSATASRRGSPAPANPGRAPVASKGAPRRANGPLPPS
The target is the same in test [18]. The conditions noted are these: at 1 µM.
Test [19] addresses Ribosomal protein S6 kinase beta-1 (Homo sapiens) (UniProt P23443). Particulars: at 0.1 µM.
The target is the same in test [20]. The conditions noted are these: at 1 µM.

Sequence of Ribosomal protein S6 kinase alpha-5 (Homo sapiens) (O75582 whole entry, looked up): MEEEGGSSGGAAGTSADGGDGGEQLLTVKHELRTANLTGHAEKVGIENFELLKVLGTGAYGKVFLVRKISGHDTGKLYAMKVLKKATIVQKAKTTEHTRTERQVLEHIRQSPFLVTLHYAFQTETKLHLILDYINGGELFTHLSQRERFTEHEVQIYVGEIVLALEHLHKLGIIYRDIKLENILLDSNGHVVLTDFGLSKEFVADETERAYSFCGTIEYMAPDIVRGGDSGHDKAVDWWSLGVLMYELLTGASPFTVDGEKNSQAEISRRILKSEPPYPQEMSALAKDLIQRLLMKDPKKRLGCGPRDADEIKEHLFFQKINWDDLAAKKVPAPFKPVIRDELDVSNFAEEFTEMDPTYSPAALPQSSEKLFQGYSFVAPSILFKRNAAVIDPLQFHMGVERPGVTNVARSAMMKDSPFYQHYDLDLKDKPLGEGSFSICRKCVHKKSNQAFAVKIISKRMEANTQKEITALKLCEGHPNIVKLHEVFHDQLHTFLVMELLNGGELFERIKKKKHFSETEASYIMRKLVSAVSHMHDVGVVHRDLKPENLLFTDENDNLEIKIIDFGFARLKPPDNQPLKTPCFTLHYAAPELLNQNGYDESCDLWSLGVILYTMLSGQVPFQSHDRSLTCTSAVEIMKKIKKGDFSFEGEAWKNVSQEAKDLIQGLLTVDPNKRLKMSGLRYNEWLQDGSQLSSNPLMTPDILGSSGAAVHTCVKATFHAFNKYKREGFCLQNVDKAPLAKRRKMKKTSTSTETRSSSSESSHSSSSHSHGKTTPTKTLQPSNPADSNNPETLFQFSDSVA
Sequence of RAC-gamma serine/threonine-protein kinase (Homo sapiens) (Q9Y243 whole entry): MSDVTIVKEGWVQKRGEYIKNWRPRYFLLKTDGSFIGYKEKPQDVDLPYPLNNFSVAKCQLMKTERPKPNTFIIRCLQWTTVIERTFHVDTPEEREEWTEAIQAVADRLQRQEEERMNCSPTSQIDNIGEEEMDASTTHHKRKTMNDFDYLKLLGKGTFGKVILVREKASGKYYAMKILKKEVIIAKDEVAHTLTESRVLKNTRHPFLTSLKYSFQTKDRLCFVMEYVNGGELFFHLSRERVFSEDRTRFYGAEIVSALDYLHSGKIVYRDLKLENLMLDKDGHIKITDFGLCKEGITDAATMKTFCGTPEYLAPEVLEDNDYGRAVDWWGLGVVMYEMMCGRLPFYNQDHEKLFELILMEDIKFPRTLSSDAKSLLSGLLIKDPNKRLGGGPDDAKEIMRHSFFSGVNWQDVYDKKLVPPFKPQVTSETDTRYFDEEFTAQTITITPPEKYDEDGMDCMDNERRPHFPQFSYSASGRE
Sequence of G protein-coupled receptor kinase 6 (Homo sapiens) (P43250 whole entry, looked up): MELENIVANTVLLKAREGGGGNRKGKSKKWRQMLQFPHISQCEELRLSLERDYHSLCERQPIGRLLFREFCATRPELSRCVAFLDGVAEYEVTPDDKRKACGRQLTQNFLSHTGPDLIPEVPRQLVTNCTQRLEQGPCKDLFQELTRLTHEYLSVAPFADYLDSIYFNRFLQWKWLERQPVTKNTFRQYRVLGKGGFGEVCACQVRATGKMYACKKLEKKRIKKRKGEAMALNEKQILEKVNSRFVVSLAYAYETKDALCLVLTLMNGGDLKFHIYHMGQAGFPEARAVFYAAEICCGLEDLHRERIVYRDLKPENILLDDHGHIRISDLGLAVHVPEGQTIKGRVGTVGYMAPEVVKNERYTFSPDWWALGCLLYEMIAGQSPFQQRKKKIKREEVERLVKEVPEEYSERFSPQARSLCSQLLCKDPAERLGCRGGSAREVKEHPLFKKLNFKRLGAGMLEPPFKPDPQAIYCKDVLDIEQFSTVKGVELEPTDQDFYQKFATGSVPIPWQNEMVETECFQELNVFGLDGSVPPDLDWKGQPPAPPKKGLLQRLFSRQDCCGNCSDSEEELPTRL

On to `COc1cccc(-n2ncc3c(N/N=C/c4ccncc4)ncnc32)c1`, for which the inhibition in test [1] was 0.24%; in test [2], -0.78%; in test [3], 1.42%; in [4], -0.44%; in [5], 3.63%; in test [6], 0.47%. Besides, the inhibition was 1.7% in [7]; 1.85% in test [8]; 5.1% in test [9]; 5.17% in test [10]; -0.11% in test [11]; 3.78% in [12]. Also, the inhibition in test [13] came out at 0.53%; in [14] it was 0.77%; in test [15] it was 3.86%; in test [16], 4.1%; in [17], 2.47%; in [18], 4.26%. Also, the inhibition in test [19] stood at 2.67%; in test [20], 7.24%.
Turning to `CCn1c(-c2nonc2N)nc2c(C#CC(C)(C)O)ncc(OC[C@@H]3CCCN3)c21`, the inhibition is 68.2% in [1]; 91.1% in [2]; 79.7% in test [3]; 67.5% in test [5]; 90.4% in test [6]; -2.91% in test [7]. Besides, the inhibition in test [8] is 0.91%; in [9] it was 6.42%; in test [10], 14%; in test [11], -1.54%; in test [12] it was 23.5%; in [13], 2.11%. For the same molecule, the inhibition came out at 19.5% in test [14]; 0.57% in test [15]; 7.89% in test [16]; 3.2% in test [17]; 17.5% in test [18]; 3.87% in test [19]. Further, in [20], the inhibition came out at 25.4%.
Regarding `COc1cc(C=NNc2ncnc3c2cnn3Cc2ccccc2)ccc1O`, the inhibition in test [1] was -2.34%; in test [2], -2.35%; in [3] it was -3.56%; in test [4] it was -1.08%; in test [5] it was -2.66%; in test [6], -1.29%. The inhibition in test [7] is -3.93%; in test [8], -0.64%; in test [10] it was -3.65%; in [11], 1.44%; in test [12] it was -1.07%; in test [13], 1.9%. Moreover, the inhibition is 4.11% in [14]; 2.29% in test [15]; 3% in test [16]; 1.75% in [17]; 4.49% in test [18]; -1.02% in test [19]. In addition, in [20], the inhibition is -0.11%.
As for `NC(=O)c1sc(-n2cnc3cc(C(F)(F)F)ccc32)cc1OCc1ccccc1Br`, the inhibition in [1] is 0.26%; in test [2], 0.43%; in [3], -0.81%; in test [4], 0.47%; in [5], 0.03%; in [7], 3.71%. Also, the inhibition in test [8] was 1.08%; in test [9], 5.6%; in [10] it was 5.78%; in test [11], -1.08%; in test [12], -4.81%; in test [13], 0.07%. Moreover, the inhibition was 0.13% in test [14]; 0.28% in [15]; -0.19% in test [16]; 2.32% in [17]; 1.32% in test [18]; 1.25% in test [19]. Besides, the inhibition in [20] is -0.49%.
`CCn1c(-c2nonc2N)nc2c(C#CC(C)(C)O)ncc(OCC3CCNCC3)c21`: the inhibition came out at 60.7% in test [1]; 88.2% in test [2]; 74.2% in test [3]; 89.3% in [4]; 57.7% in test [5]; 86% in test [6]. Further, the inhibition in test [7] came out at 4.53%; in test [8], 11.1%; in test [9] it was 5.08%; in test [10], 23.3%; in test [11] it was 3.52%; in [12] it was 33.2%. Further, the inhibition in [13] was 2.36%; in [14] it was 21.1%; in test [15], 2.98%; in [16], 16.2%; in test [17], 4.39%; in test [18] it was 19.2%. Further, the values for the inhibition in [19] and in test [20] were 3.1% and 15.4%, respectively.
With `COc1cc2c(cc1Nc1nc(Nc3ccsc3C(N)=O)c3cc[nH]c3n1)N(C(=O)CN(C)C)CCC2`, the inhibition is -0.27% in test [1]; -0.06% in [2]; 2.64% in [3]; 0.91% in [4]; 2.81% in test [5]; 4.75% in test [6]. For the same molecule, the inhibition in test [7] was 27.5%; in test [8], 82.8%; in [9], 22.1%; in test [10], 60.3%; in test [11], -2.47%; in test [12], -0.12%. Moreover, the inhibition in test [13] was -0.68%; in test [14], -0.44%; in test [15], 2.59%; in test [16], -0.04%; in [17], 2.53%; in test [18] it was -0.18%. Besides, the inhibition in test [19] stood at 1.15%; in [20] it was 0.53%.
For the molecule `CCn1c(-c2nonc2N)nc2c(C#CCN)ncc(OCCCN)c21`, the inhibition in test [1] is -0.6%; in [2], 10.9%; in test [3], -0.31%; in test [4], 12.8%; in test [5] it was 1.83%; in test [6] it was 10%. In addition, the inhibition in [7] was -5.01%; in test [8], 6.23%; in test [9] it was 0.4%; in [10] it was 7.43%; in test [11], 6.68%; in test [12], 13.4%. In addition, the inhibition is 6.58% in test [13]; 23.4% in test [14]; 12.1% in [15]; 51.5% in test [16]; 12.9% in test [17]; 52% in test [18]. The values for the inhibition in [19] and in test [20] were 7.3% and 44.7%, respectively.
